Assay outcomes deposited in PubChem BioAssay by The Scripps Research Institute Molecular Screening Center.
ULK1 primary – blocks human autophagy kinase ULK1 | AlphaScreen Atg13 phosphorylation by ULK1, luminescence | inhibition, % at 5.96 µM | actives 1.9% (n = 30,000); in the data active = inhibition above about 43%;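 also: 0% = median of compound wells and 100% = no enzyme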
ASK1 inh – inhibitors of human ASK1 kinase | Q99683 | AlphaScreen MKK6 phosphorylation by ASK1, luminescence | inhibition, % at 7.44 µM | actives 0.99% (n = 22,000); in the data active = inhibition above about 35%;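 also: 0% = median of compound wells and 100% = no enzyme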
An asterisk follows results filed as active; x = not tested or not shown. An excerpt weighted towards active compounds, which were near 2.5% of everything screened.

SMILES	ULK1 primary	ASK1 inh
C[C@@H]1CN(C(=O)Nc2cccc(Nc3nccc(-c4ccc(N5CCC(O)CC5)c(C#N)c4)n3)c2)C[C@H](C)O1	76.3*	-16.1
COc1ccc(-c2nc3c(NC4CCN(Cc5ccccc5)CC4)ncnc3n2C(C)C)cn1	5.8	8.4
Cc1cnc(-c2ccc(C(=O)N3CCN(C)CC3)cc2)nc1Nc1ccc(N2CCOCC2)cc1	-14.1	-9.1
COc1cccc2c1OCC(c1nc3ccc(-c4ccnc(N)n4)cc3[nH]1)C2 (stereo not drawn)	-2.2	-3.2
COc1ccc(CCNC(=O)c2ccc3nc(Nc4ncccn4)sc3c2)cc1	6.4	11.2
[Mg+2]	-1.9	x
COc1cc2nc(-c3ccccc3)nc(NCCOc3ccccc3)c2cc1OC	37.0	6.7
Cn1c(=O)cc(NCCCn2ccnc2)n(Cc2ccc(F)cc2F)c1=O	12.3	x
CCN(CC)C(=O)C1CCCN(c2cccc(C(=O)Nc3ccc(N4CCOCC4)cc3)n2)C1 (stereo not drawn)	52.2*	-23.5
Cc1cnc(Nc2ccccc2)nc1NCCOc1ccccc1	14.6	3.2
COc1cc(Nc2nc(-c3ccccc3)ncc2C)cc(OC)c1OC	48.8*	15.7
O=C(NC1CC1)c1ccc(-c2nc(C(=O)NCCN3CCOCC3)cs2)cc1	-41.1	4.2
COc1cc2nc(N3CCOCC3)nc(Nc3ccc(N4CCOCC4)cc3)c2cc1OC	-10.7	9.5
Cc1nn(C)c(C)c1-c1cccc(C(=O)NCCO)c1	-4.0	-6.0
COc1cc(Nc2nc(Nc3cccnc3)ncc2C)cc(OC)c1OC	32.5	4.8
COc1cc(OC)nc(Oc2ccccc2/C=N/NC(N)=S)n1	2.4	x
CNC(=O)c1ccccc1Nc1cc(Nc2ccc(N3CCOCC3)cc2OC)ncc1C	18.4	-2.9
Oc1ccc(CCNc2nc(Nc3ccc(-n4ccnc4)cc3)nc3nc[nH]c23)cc1	50.2*	-66.0
O=C(NN=C1CCCCCCC1)c1cccc(O)c1	10.5	x
COc1cc(Nc2nc(NCc3nc4ccccc4[nH]3)c3ncn(Cc4ccc(C(F)(F)F)cc4)c3n2)cc(OC)c1OC	8.8	-3.9
COc1cc(NC(=O)c2cnc(NCc3ccc4c(c3)OCO4)s2)cc(OC)c1OC	0.7	7.9
N[C@H]1CCC[C@@H](C(=O)Nc2ccc3cnccc3c2)C1	66.0*	5.5
c1cc(-n2cnc3c(Nc4ccc5c(c4)OCO5)nc(NCCN4CCOCC4)nc32)cs1	25.0	26.2
COc1cc(Nc2nc(NCc3ccccc3)c3[nH]cnc3n2)cc(OC)c1OC	67.4*	-18.7
O=C1CCCN1CCn1cnc2c(NCc3ccccc3)nc(NCCN3CCOCC3)nc21	4.4	-12.1
SMILES	ULK1 primary	ASK1 inh
CC(C)n1cnc2c(Nc3ccc(Oc4ccccc4)cc3)nc(Nc3cccnc3)nc21	7.8	14.7
c1cc(Nc2cc(C3CC3)[nH]n2)cc(Nc2ccc(N3CCOCC3)cc2)n1	47.5*	9.7
Cc1cnc(Nc2ccc(-n3ccnc3)cc2)nc1NCCCN1CCCC1=O	69.3*	-9.1
CCOc1ccc2c(c1)CC(C(=O)Nc1ccc(-c3ccnc(N)n3)cc1OCCN(C)C)NC2 (stereo not drawn)	4.6	17.6
Cc1ccc(-c2ncn(-c3ccc(Nc4ncc5cccc(-c6nccs6)c5n4)cc3)n2)cn1	2.6	20.2
NC(C(=O)N1CCC(Nc2ccc3[nH]ncc3c2)CC1)c1ccc(Cl)cc1 (stereo not drawn)	7.3	-20.8
CNC(=O)c1ccccc1Nc1cc(Nc2cccnc2)ncc1C(F)(F)F	61.2*	-1.0
CN(c1ncccc1CNc1nc(Nc2ccc3c(c2)CC(=O)N3)ncc1C(F)(F)F)S(C)(=O)=O	78.1*	25.8
COc1cccc(OCc2nc3ccc(-c4ccnc(N)n4)cc3[nH]2)c1	62.1*	10.1
O=C(Nc1ccc2[nH]ncc2c1)C1CCN(C(=O)[C@@H](O)CSc2ccc(Br)cc2)C1 (stereo partly drawn)	14.9	-4.8
COc1nc(NCCOc2ccccc2)nc(-c2ccc(C(N)=O)cc2)n1	-10.6	0.3
c1cc(Nc2nccc(NC3CC3)n2)ncn1	6.6	-8.1
Cc1nn(C)cc1-c1cc(C(=O)O)no1	-5.0	x
CS(=O)(=O)Nc1ccc(-c2ccnc(Nc3ccc(C(O)(C(F)(F)F)C(F)(F)F)cc3)n2)cc1	32.8	-28.8
c1cncc(CNc2nc(NCc3ccc4c(c3)OCO4)nc3c2ncn3-c2ccsc2)c1	9.6	-19.1
CC(C)N(CCNc1nc(NC2CCN(Cc3ccccc3)CC2)nc2c1ncn2C1CCCCC1)C(C)C	-0.6	-15.5
CC(=O)Nc1ccc(Nc2nc(-c3cccc(C(C)=O)c3)nc3c2ncn3C(C)C)cc1	33.6	18.5
CNC(=O)c1ccccc1Nc1cc(Nc2ccc3c(c2)OCO3)ncc1C(F)(F)F	78.4*	-4.3
Cc1cc(NCCCN2CCCC2=O)nc(-c2c(C)nn(C)c2C)n1	-0.8	5.0
COc1cc(Nc2ncc(C)c(NCCCN3CCCC3=O)n2)cc(OC)c1OC	76.3*	4.2
O=C(Nc1ccc(N2CCOCC2)cc1)c1csc(Nc2ccc(N3CCOCC3)cc2)n1	31.8	-7.9
c1cc(N2CCOCC2)ccc1Nc1nc(N2CCOCC2)nc2c1ncn2C1CCCCC1	33.3	-0.6
c1ccc2[nH]c(CNc3nc(Nc4ccc(-n5ccnc5)cc4)nc4c3ncn4-c3ccsc3)nc2c1	36.5	1.4
O=C1c2cccc(O)c2C(=O)c2c(O)cccc21	30.5	x
Cc1cc(N)nc(N2CCC(N3CCOCC3)CC2)n1	48.9*	9.5
SMILES	ULK1 primary	ASK1 inh
NC(=O)c1ccc(-c2cccc(C(=O)NC3CC3)c2)cc1	-16.4	-20.0
NS(=O)(=O)c1ccc(Nc2nccc(-c3cccc(Oc4ccccc4)c3)n2)cc1	-7.5	12.3
COc1cc(Nc2cc(C)nc(Nc3cc(OC)c(OC)c(OC)c3)n2)cc(OC)c1OC	-25.0	-11.8
c1ccc(CN2CCC(Nc3ncnc4nc(Nc5ccncn5)[nH]c34)CC2)cc1	55.5*	4.9
Cc1ccc(-c2ncn(-c3ccc(Nc4nccc(-c5ccc(NS(C)(=O)=O)cc5)n4)cc3)n2)cn1	11.8	3.4
COc1cc(NC(C)CCCN)c2ncccc2c1 (stereo not drawn)	64.3*	x
CC(C)n1cnc2c(NCc3cccnc3)nc(-c3ccc(C(=O)NC4CC4)cc3)nc21	-7.0	-6.5
CC(=O)Nc1cc(-c2ccnc(N)n2)ccc1NC(=O)COc1cccc(C)c1	10.8	0.8
CC(=O)Nc1ccc(/C=C2/SC(=O)NC2=O)cc1	2.3	x
COc1ccc(CCNc2ccnc(Nc3ncccn3)n2)cc1	6.8	-2.0
O=C1CCCN1CCCNc1nc(Nc2ccc(C(F)(F)F)cc2)nc2nc[nH]c12	53.5*	7.7
O=C(Nc1ccc(N2CCOCC2)cc1)c1csc(Nc2ccncn2)n1	41.9	-13.8
Cc1ccc(-c2ncn(-c3ccc(Nc4ncc5ccc(-c6cnn(C)c6)cc5n4)cc3)n2)cn1	1.4	17.5
N#Cc1cc(-c2ccnc(Nc3ccc(N)cc3)n2)ccc1N1CCC(O)CC1	85.5*	7.6
C[C@H](NC(=O)OC(C)(C)C)C(=O)N1CCC(C(=O)Nc2ccc3[nH]ncc3c2)C1 (stereo partly drawn)	0.5	4.5
CCCn1c(-c2nnc(CC)o2)cc2ccccc21	-2.1	x
Cc1[nH]ncc1-c1ccc(NC(=O)C2COc3ccc(F)cc3C2)c(N(C)CCN(C)C)c1 (stereo not drawn)	2.3	-5.7
CC(C)n1cnc2c(Nc3ccccc3)nc(NC3CCC(O)CC3)nc21 (stereo not drawn)	55.9*	2.0
c1ccc(Nc2nc(Nc3ccc4ncccc4c3)nc3nc[nH]c23)cc1	24.4	-29.1
c1ccc(OCCNc2nc(Nc3cccnc3)nc3nc[nH]c23)cc1	48.1*	14.1
Oc1ccc(CCNc2nc(Nc3ccccc3)nc3nc[nH]c23)cc1	36.3	-26.0
N#Cc1cc(-c2ccnc(Nc3ccc(-n4cnc(C(F)(F)F)n4)cc3)n2)ccc1N1CCC(O)CC1	0.9	5.7
Cc1cnc(Nc2ccc(N3CCNCC3)cc2)cc1Nc1ccccc1C(N)=O	93.6*	3.2
CS(=O)(=O)Nc1ccc(-c2ccnc(Nc3ccc(-n4cncn4)cc3)n2)cc1	67.2*	7.1
O=c1c(O)c(-c2ccc(O)c(O)c2)oc2cc(O)cc(O)c12	46.1*	x
